From PubChem
GalR3 antag – GalR3 antagonists in HEK293 cells, primary screen, cell-based, fluorescence readout | Galanin receptor type 3 (Homo sapiens), O60755 | HEK293 GalR3-CNG cAMP membrane potential fluorescence; galR3 body fused to GalR1 C-terminus | inhibition, % at 3 µM | actives 0.44% (n = 360,000);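 active means inhibition above the screen-wide average plus 3 SD, cut at about 13% in these data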;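 further: forskolin and galanin both at EC90 stimulate the cells; cAMP rise reported by CNG channel membrane potential dye signal; 0% = forskolin plus galanin with DMSO and 100% = forskolin alone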
SRC2 inh – inhibition of GAL4-SRC2 driven luciferase reporter, primary screen, SRC2 inhibitor project, cell-based, luminescence | Nuclear receptor coactivator 2 (Homo sapiens), Q15596 | HEK293 GAL4-SRC2 luciferase reporter | inhibition, % at 9 µM | actives 0.17% (n = 370,000) | AID 651957, 2012;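 active means inhibition above the mean inhibition of all tested compounds plus 3 SD, set per campaign, cut at about 52% in these data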;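 further: 0% = DMSO treated cells and 100% = cells given Gossypol at 36 µM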
SRC1 inh – SRC1 coactivator transcriptional activity inhibitors, primary screen, cell-based, luminescence | HEK293 GAL4-SRC1 luciferase reporter | inhibition, % at 3.6 µM | actives 0.12% (n = 360,000);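 active means inhibition above the campaign mean plus 3 SD, with each screening campaign given its own cutoff, cut at about 60% in these data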;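 further: 0% = DMSO treated cells and 100% = gossypol at 36 µM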
SRC3 inh – SRC3 coactivator transcriptional activity inhibitors, primary screen, cell-based, luminescence. Nuclear receptor coactivator 3 (Homo sapiens), Q9Y6Q9. HEK293 GAL4-SRC3 luciferase reporter. inhibition, % at 3.6 µM. actives 0.17% (n = 360,000). AID 588352, 2011;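 active means inhibition above a per-campaign cutoff, the mean of all compounds plus 3 SD, cut at about 60% in these data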;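 further: 0% = DMSO-treated cells and 100% = gossypol-treated cells at 36 µM; higher means less SRC3-driven luciferase light from the GAL4 reporter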
NR2F2 inh – NR2F2 transcriptional activity inhibitors, primary screen, cell-based, luciferase reporter, HEK293T, luminescence; actives 0.7% (n = 370,000); COUP transcription factor 2 (Homo sapiens), P24468; inhibition, % at 8.6 µM; HEK293T NGFI-A luciferase reporter;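 active means inhibition above a per-plate cutoff, mean inhibition of test wells between control levels plus 3 SD, cut at about 38% in these data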;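 further: cells cotransfected with COUP-TFII expression vector driving the NGFI-A reporter; 0% = median of COUP-TF2 test wells and 100% = reporter-only cells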
NR5A2 inv ag – LRH-1 (NR5A2) inverse agonists, primary screen, cell-based, luminescence, HEK293T, StAR-luciferase reporter | Nuclear receptor subfamily 5 group A member 2 (Homo sapiens), O00482 | LRH-1 transfected, 24 h | inhibition, % at 3.6 µM | actives 0.13% (n = 360,000);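 active means inhibition above the mean inhibition of all tested compounds plus 3 SD, cut at about 73% in these data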;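 further: 0% = DMSO wells and 100% = reporter-only cells lacking LRH-1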
Target sequence (O00482 whole entry, looked up): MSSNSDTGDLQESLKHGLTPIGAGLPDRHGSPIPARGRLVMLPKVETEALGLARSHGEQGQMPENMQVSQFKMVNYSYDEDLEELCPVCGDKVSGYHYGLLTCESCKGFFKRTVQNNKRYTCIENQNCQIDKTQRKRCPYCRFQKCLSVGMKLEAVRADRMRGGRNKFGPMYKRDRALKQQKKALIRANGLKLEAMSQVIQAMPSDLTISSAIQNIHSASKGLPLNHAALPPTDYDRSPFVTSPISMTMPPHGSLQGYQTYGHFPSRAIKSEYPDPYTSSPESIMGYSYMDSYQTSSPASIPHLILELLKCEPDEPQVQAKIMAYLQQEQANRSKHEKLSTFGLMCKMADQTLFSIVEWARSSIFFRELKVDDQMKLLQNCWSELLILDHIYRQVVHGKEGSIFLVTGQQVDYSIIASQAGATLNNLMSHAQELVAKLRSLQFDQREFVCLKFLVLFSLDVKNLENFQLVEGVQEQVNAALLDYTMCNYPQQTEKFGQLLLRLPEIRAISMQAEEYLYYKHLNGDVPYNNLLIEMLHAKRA
GalR3 conf – GalR3 antagonist hit confirmation, cell-based, fluorescence, triplicate. shares compounds with GalR3 antag. inhibition, % at 3 µM. actives 59% (n = 1,600). HEK293 GalR3 CNG cAMP biosensor, membrane potential fluorescence; galR3 fused to GalR1 carboxy tail; challenged with forskolin and galanin at EC90;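 active means inhibition above the primary screen's cutoff, the mean inhibition of all screened compounds plus 3 SD, cut at about 13% in these data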;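 further: 0% = forskolin plus galanin and 100% = forskolin alone with DMSO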
HEK-CNG parental – nonspecific cAMP agonists in parental HEK-CNG cells, counter-screen for GalR3 antagonist project, cell-based, fluorescence, high throughput; shares compounds with GalR3 antag; HEK293-CNG parental cells, cAMP membrane potential fluorescence; normalised: DMSO wells 0%, forskolin wells 100%; activation, % at 3 µM; actives 10% (n = 1,600); AID 652268, 2013; in the data active means activation above about 1.3%
Starred values were filed as active, the others as inactive; / = no result shown. Rows were chosen to be rich in hits. Some 1.1% of all compounds tested hit in one or more screens of this group.

SMILES	GalR3 antag	SRC2 inh	SRC1 inh	SRC3 inh	NR2F2 inh	NR5A2 inv ag	GalR3 conf	HEK-CNG parental
Cc1oc(-c2ccc(Cl)cc2)nc1CS(=O)CC(=O)NCCCN1CCOCC1 (configuration not stated)	0.6	4.2	-24.8	-3.7	-2.3	-9.1	/	/
Nc1cc(=O)[nH]c(=O)n1-c1cccc(F)c1	26.5*	-25.2	-59.7	11.9	11.1	-14.0	5.6	0.1
Cc1ccnc(SCC(=O)Nc2sc3c(c2C#N)CCCC3)n1	42.9*	5.1	24.3	30.2	37.1	40.0	94.6*	0.2
COc1ccc2c(c1)OC(=O)CC2c1cc(OC)c(OC)c(OC)c1 (configuration not stated)	13.4*	-41.1	0.0	5.7	0.2	6.5	3.8	0.3
CC(=O)Nc1cccc(C(C)C2=CCCCC2)c1 (configuration not stated)	/	12.6	/	/	-20.3	/	/	/
O=C(NCc1ccccc1)c1cc[n+](CC(=O)c2cccs2)cc1	13.2*	-10.8	8.3	7.7	-15.6	-8.7	-0.9	0.4
COC(=O)[C@H](CC(C)C)N(CCc1cn(Cc2ccc(C)cc2)nn1)S(=O)(=O)c1ccc(F)cc1Br	/	4.3	/	/	15.7	/	/	/
COc1ccc2ccccc2c1C=NNC(=O)c1cc(-c2ccc(C)c(C)c2)n[nH]1	/	-8.2	/	/	-6.1	/	/	/
COc1ccc(OC)c2sc(N3CCN(c4ccccc4)CC3)nc12	15.2*	1.5	-14.6	-12.2	-17.4	3.9	11.4	-0.6
N=C1/C(=C\c2ccc(-c3cc(Cl)cc(Cl)c3)o2)C(=O)N=C2SC=C(c3ccccc3)N12	12.9*	-6.9	-11.6	9.8	-37.3	1.2	4.5	-0.4
O=S(=O)(NCc1ccncc1)c1ccc(F)c(F)c1	-8.7	24.9	15.2	28.5	32.3	6.1	/	/
CCC(C)C(=O)Nn1c(C2CC2)nc2cc(OC)c(OC)cc2c1=O (configuration not stated)	25.0*	-11.0	-25.3	-11.4	-22.1	7.5	28.9*	0.2
O=C(COC(=O)c1cccnc1)Nc1ccc2c(c1)OCO2	14.0*	7.1	5.2	14.3	4.9	-16.6	-1.3	0.0
CC(C)c1ccc(NC(=O)C2CCCN(S(=O)(=O)c3ccc4c(c3)C(C)(C)C(=O)N4C)C2)cc1 (configuration not stated)	-0.1	17.0	5.5	20.9	6.1	-6.1	/	/
O=S(=O)(Nc1nc2ccccc2nc1NCC1CCCO1)c1cc(Cl)ccc1Cl (configuration not stated)	15.2*	-1.6	-19.2	12.4	-0.6	-0.4	1.4	-0.2
COC(=O)C1=C[C@@H](C(=O)OC)[C@@H]2C3=C(C(=O)[C@]2(CC(C)C)NC(=O)c2ccccc2)[C@H](C)n2c(=O)n(-c4ccccc4)c(=O)n2[C@@H]3C1	13.5*	3.3	0.1	-6.9	-2.6	5.5	1.8	0.0
CC[C@@H](CCCCCCCn1ccc2ccccc21)CCC(=O)N(c1ccccc1)c1ccccc1	/	12.4	/	/	6.6	/	/	/
O=c1[nH]c2cccnc2c2ccsc12	22.8*	-43.6	-7.3	2.5	-25.9	6.2	16.7*	0.4
COc1cc(NC(=O)COc2cccc(C)c2C)ccc1NC(=O)c1ccco1	13.8*	5.5	-5.0	-6.9	3.2	-5.9	6.3	0.7
CCN1C(=O)Cc2cc(S(=O)(=O)N3CCOCC3)ccc21	-4.0	6.3	-7.2	-5.3	-9.6	-2.5	/	/
COC(=O)[C@H](CC1(c2cn(S(=O)(=O)CC[Si](C)(C)C)c3ccccc23)C(=O)Nc2ccccc21)NC(=O)OC(C)(C)C (some centres not stated)	/	/	/	/	3.1	/	/	/
COc1ccc(Cn2cc(CN3[C@@H](CC(C)C)COc4ccc(Cl)cc4S3(=O)=O)nn2)cc1	/	16.6	/	/	3.3	/	/	/
O=C(NCCc1ccccc1)OCc1cn(Cc2cccc(Cl)c2)nn1	/	0.6	/	/	8.7	/	/	/
COC(=O)c1ccc(N2CCN(CC(=O)c3ccc(-c4ccccc4)cc3)CC2)c([N+](=O)[O-])c1	/	-9.5	-35.1	-19.7	-5.5	7.0	7.4	0.4
COCCCn1c(-c2ccc(OC)cc2)nc2c1c(=O)[nH]c(=O)n2Cc1ccccc1	13.7*	13.2	7.5	-8.0	6.6	4.6	12.5	0.2
SMILES	GalR3 antag	SRC2 inh	SRC1 inh	SRC3 inh	NR2F2 inh	NR5A2 inv ag	GalR3 conf	HEK-CNG parental
CC(=NNC(=O)CSc1nnc(-c2ccc(C(C)(C)C)cc2)n1-c1ccccc1)c1cccc2ccccc12	/	27.4	/	/	18.0	/	/	/
O=C(C1CCN(c2ncnc3c2sc2cccc(F)c23)CC1)N1CCN(Cc2ccc(F)cc2)CC1	/	-12.1	/	/	9.6	/	/	/
COc1cc(/C=N/N=C(N)N)ccc1OCc1ccc(Cl)cc1	92.0*	-29.5	-46.5	-22.1	-0.5	-107.3	44.7*	1.8*
COc1cc(/C=N\n2nnnc2N)ccc1OCc1ccc(F)cc1	20.7*	-36.1	0.4	-12.1	-29.3	-19.7	24.9*	0.6
CCOc1cc(/C=N/NC(N)=O)cc(Br)c1OCC(=O)Nc1ccccc1C	68.8*	-3.5	-72.2	-29.8	-3.9	18.5	39.7*	-0.3
CC(C)CNC(=O)CC1Oc2ccccc2NC1=O (configuration not stated)	/	-31.3	/	/	3.1	/	/	/
CCCN1CCS(=O)(=O)N(Cc2cn(Cc3ccc(F)cc3)nn2)C(C(=O)OC)C1 (configuration not stated)	/	1.9	/	/	-9.7	/	/	/
Nc1[nH]n2c(=O)c3c(nc2c1N=Nc1ccccc1)CCCC3	61.4*	-31.4	5.6	-0.6	-0.6	3.3	28.5*	0.0
Cc1cccc(C)c1NC(=O)c1cc(S(=O)(=O)N2CCc3ccccc32)cn1C	/	12.4	-8.9	5.1	-18.1	-20.8	/	/
Cc1cc(C)cc(C(=O)OCCCN(C)C2CN(Cc3cn(Cc4ccc([N+](=O)[O-])cc4)nn3)S(=O)(=O)C2)c1 (configuration not stated)	/	-31.1	/	/	31.4	/	/	/
Cc1nc(N2N=C(c3ccc(Cl)cc3)CC2c2ccco2)sc1C(=O)N(C)C (configuration not stated)	20.9*	-2.6	-52.2	-37.1	2.2	-103.1	6.9	0.7
